# Measurements taken from the supplement of paper PMC8728848.
# Shown is part of a subset that was picked to be rich in the strongest signals.
# Tests used:
# Assay in all cases: glycan array binding signal (z-score within array); higher = stronger binding
# Conditions in all cases: glycan notation: IUPAC condensed, linker removed; mutation: R186S
# [1] = target: Fuc(a1-2)Gal(b1-3)GalNAc(b1-4)[Neu5Ac(a2-3)]Gal(b1-4)Glc
# Summary of the method: (§1)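 Glycan array data were curated from 3228 arrays in the Consortium for Functional Glycomics database and kept only where the protein sequence was available. Glycan names were converted to IUPAC-condensed notation, and columns mapping to the same glycan were averaged. The binding signal is a within-array Z-score, averaged across arrays of the same protein sequence at different concentrations or buffers and across linkers. Negative Z-scores can be read as non-binding.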
# [2] = target: Fuc(a1-2)Gal(b1-4)[Fuc(a1-3)]GlcNAc(b1-2)Man(a1-3)[Fuc(a1-2)Gal(b1-4)[Fuc(a1-3)]GlcNAc(b1-2)Man(a1-6)]Man(b1-4)GlcNAc(b1-4)GlcNAc
# Summary of the method: as §1
# [3] = target: Fuc(a1-2)Gal(b1-4)[Fuc(a1-3)]GlcNAc(b1-3)Gal(b1-4)[Fuc(a1-3)]GlcNAc(b1-3)Gal(b1-4)[Fuc(a1-3)]GlcNAc
# Summary of the method: as §1
# [4] = target: Fuc(a1-2)[Gal(a1-3)]Gal(b1-3)GlcNAc(b1-2)Man(a1-3)[Fuc(a1-2)[Gal(a1-3)]Gal(b1-3)GlcNAc(b1-2)Man(a1-6)]Man(b1-4)GlcNAc(b1-4)GlcNAc
# Summary of the method: as §1
# [5] = target: Fuc(a1-2)[Gal(a1-3)]Gal(b1-4)GlcNAc(b1-2)Man(a1-3)[Fuc(a1-2)[Gal(a1-3)]Gal(b1-4)GlcNAc(b1-2)Man(a1-6)]Man(b1-4)GlcNAc(b1-4)GlcNAc
# Summary of the method: as §1
# [6] = target: Fuc(a1-2)[GalNAc(a1-3)]Gal(b1-3)GlcNAc(b1-2)Man(a1-3)[Fuc(a1-2)[GalNAc(a1-3)]Gal(b1-3)GlcNAc(b1-2)Man(a1-6)]Man(b1-4)GlcNAc(b1-4)GlcNAc
# Summary of the method: as §1
# [7] = target: Fuc(a1-3)[Gal(b1-4)]GlcNAc(b1-2)Man(a1-3)[Fuc(a1-3)[Gal(b1-4)]GlcNAc(b1-2)Man(a1-6)]Man(b1-4)GlcNAc(b1-4)GlcNAc
# Summary of the method: as §1
# [8] = target: Fuc(b1-3)GlcNAc
# Summary of the method: as §1
# [9] = target: Gal(a1-3)Gal(b1-4)[Fuc(a1-3)]GlcNAc(b1-2)Man(a1-3)[Gal(a1-3)Gal(b1-4)[Fuc(a1-3)]GlcNAc(b1-2)Man(a1-6)]Man(b1-4)GlcNAc(b1-4)GlcNAc
# Summary of the method: as §1
# [10] = target: Gal(b1-3)GlcNAc(b1-3)GalNAc
# Summary of the method: as §1
# [11] = target: Gal(b1-3)[Fuc(a1-4)]GlcNAc(b1-2)Man(a1-3)[Gal(b1-3)[Fuc(a1-4)]GlcNAc(b1-2)Man(a1-6)]Man(b1-4)GlcNAc(b1-4)GlcNAc
# Summary of the method: as §1
# [12] = target: Gal(b1-3)[Neu5Ac(a2-6)]GalNAc
# Summary of the method: as §1
# [13] = target: Gal(b1-4)GlcNAc(b1-2)Man(a1-3)[Gal(b1-4)GlcNAc(b1-2)Man(a1-6)]Man(b1-4)GlcNAc(b1-4)[Fuc(a1-6)]GlcNAc
# Summary of the method: as §1
# [14] = target: Gal(b1-4)GlcNAc(b1-2)Man(a1-6)[Man(a1-3)]Man(b1-4)GlcNAc(b1-4)GlcNAc
# Summary of the method: as §1
# [15] = target: Gal(b1-4)GlcNAc(b1-2)[Gal(b1-4)GlcNAc(b1-4)]Man(a1-3)[Gal(b1-4)GlcNAc(b1-2)Man(a1-6)]Man(b1-4)GlcNAc(b1-4)GlcNAc
# Summary of the method: as §1
# [16] = target: Gal(b1-4)GlcNAc(b1-3)Gal(b1-3)GlcNAc
# Summary of the method: as §1
# [17] = target: GalNAc(b1-4)GlcNAc(b1-2)Man(a1-3)[GalNAc(b1-4)GlcNAc(b1-2)Man(a1-6)]Man(b1-4)GlcNAc(b1-4)GlcNAc
# Summary of the method: as §1
# [18] = target: Glc(a1-6)Glc(a1-6)Glc
# Summary of the method: as §1
# [19] = target: GlcA(b1-6)Gal
# Summary of the method: as §1
# [20] = target: GlcNAc(a1-4)Gal(b1-4)GlcNAc(b1-3)Gal(b1-4)Glc
# Summary of the method: as §1
# [21] = target: GlcNAc(b1-2)Man(a1-3)[GlcNAc(b1-2)Man(a1-6)]Man(b1-4)GlcNAc(b1-4)[Fuc(a1-6)]GlcNAc
# Summary of the method: as §1
# [22] = target: GlcNAc(b1-3)Gal
# Summary of the method: as §1
# [23] = target: GlcNAc(b1-3)Gal(b1-4)Glc
# Summary of the method: as §1
# [24] = target: GlcNAc(b1-6)Gal(b1-4)GlcNAc
# Summary of the method: as §1
# [25] = target: GlcNAc(b1-6)GalNAc
# Summary of the method: as §1
# [26] = target: Kdn(a2-3)Gal(b1-4)Glc
# Summary of the method: as §1
# [27] = target: Kdn(a2-6)Gal(b1-4)GlcNAc
# Summary of the method: as §1
# [28] = target: Man(a1-2)Man(a1-2)Man(a1-3)Man
# Summary of the method: as §1
# [29] = target: Man(a1-2)Man(a1-3)Man
# Summary of the method: as §1
# [30] = target: Neu5Ac(a2-3)Gal(b1-3)GalNAc(b1-3)Gal(a1-4)Gal(b1-4)Glc
# Summary of the method: as §1
# [31] = target: Neu5Ac(a2-3)Gal(b1-3)[Neu5Ac(a2-3)Gal(b1-4)]GlcNAc
# Summary of the method: as §1
# [32] = target: Neu5Ac(a2-3)Gal(b1-4)[Fuc(a1-3)]GlcNAc(b1-3)GalNAc
# Summary of the method: as §1
# [33] = target: Neu5Ac(a2-3)GalNAc(b1-4)GlcNAc
# Summary of the method: as §1
# [34] = target: Neu5Ac(a2-6)Gal(b1-4)GlcNAc(b1-2)Man(a1-3)[Gal(b1-4)GlcNAc(b1-2)Man(a1-6)]Man(b1-4)GlcNAc(b1-4)GlcNAc
# Summary of the method: as §1
# [35] = target: Neu5Ac(a2-6)Gal(b1-4)GlcNAc(b1-2)Man(a1-3)[Neu5Ac(a2-6)Gal(b1-4)GlcNAc(b1-2)Man(a1-6)]Man(b1-4)GlcNAc(b1-4)GlcNAc
# Summary of the method: as §1
# [36] = target: Neu5Ac(a2-6)Gal(b1-4)GlcNAc(b1-3)Gal(b1-3)GlcNAc
# Summary of the method: as §1
# [37] = target: Neu5Ac(b2-6)Gal(b1-4)GlcNAc
# Summary of the method: as §1
# [38] = target: Neu5Ac(b2-6)GalNAc
# Summary of the method: as §1
# [39] = target: Neu5Ac9Ac(a2-3)Gal(b1-3)GlcNAc
# Summary of the method: as §1
binder,measurement,setting,value
"Gal 3 (Homo sapiens), P17931 (protein) MADNFSLHDALSGSGNPNPQGWPGAWGNQPAGAGGYPGASYPGAYPGQAPPGAYPGQAPPGAYHGAPGAYPGAPAPGVYPGPPSGPGAYPSSGQPSAPGAYPATGPYGAPAGPLIVPYNLPLPGGVVPRMLITILGTVKPNANILDFQRGNDVAFHFNPRFNENNRRVIVCNTKLDNNWGREESQSVFPFESGKPFKIQVLVEPDHFKVAVNDAHLLQYNHRVKKLNEISKLGISGDIDLTSASYTMI",glycan array binding signal (z-score),[1],-0.057
same,glycan array binding signal (z-score),[2],0.064
same,glycan array binding signal (z-score),[3],-0.032
same,glycan array binding signal (z-score),[4],19.8
same,glycan array binding signal (z-score),[5],0.619
same,glycan array binding signal (z-score),[6],0.242
same,glycan array binding signal (z-score),[7],0.045
same,glycan array binding signal (z-score),[8],-0.041
same,glycan array binding signal (z-score),[9],-0.061
same,glycan array binding signal (z-score),[10],-0.079
same,glycan array binding signal (z-score),[11],0.028
same,glycan array binding signal (z-score),[12],-0.068
same,glycan array binding signal (z-score),[13],-0.086
same,glycan array binding signal (z-score),[14],-0.047
same,glycan array binding signal (z-score),[15],-0.042
same,glycan array binding signal (z-score),[16],-0.007
same,glycan array binding signal (z-score),[17],-0.023
same,glycan array binding signal (z-score),[18],-0.051
same,glycan array binding signal (z-score),[19],-0.057
same,glycan array binding signal (z-score),[20],-0.057
same,glycan array binding signal (z-score),[21],-0.012
same,glycan array binding signal (z-score),[22],-0.059
same,glycan array binding signal (z-score),[23],-0.053
same,glycan array binding signal (z-score),[24],-0.076
same,glycan array binding signal (z-score),[25],-0.058
same,glycan array binding signal (z-score),[26],-0.004
same,glycan array binding signal (z-score),[27],-0.071
same,glycan array binding signal (z-score),[28],-0.067
same,glycan array binding signal (z-score),[29],-0.024
same,glycan array binding signal (z-score),[30],0.003
same,glycan array binding signal (z-score),[31],-0.076
same,glycan array binding signal (z-score),[32],0.182
same,glycan array binding signal (z-score),[33],-0.062
same,glycan array binding signal (z-score),[34],0.028
same,glycan array binding signal (z-score),[35],-0.05
same,glycan array binding signal (z-score),[36],-0.061
same,glycan array binding signal (z-score),[37],-0.083
same,glycan array binding signal (z-score),[38],-0.023
same,glycan array binding signal (z-score),[39],-0.069
